Experimental findings from PubChem BioAssay AID1347426 (Functional Genomics Laboratory (NCATS/FGL), 2020) are described below.

About 1,400 (4.5%) of roughly 31,000 sequences were called active. The full list was thinned out, with actives kept by preference. A number with no mark means an inactive call.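 The calls were made as follows: active = median seed-adjusted z-score above 1 or below -1; inactive = the rest.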

The nature of the assay: Novel Modifiers of Survival Motor Neuron (SMN) Protein: Gene Identification via Genome-wide siRNA Screen.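 Also: luminescence tracks full-length SMN protein made from the SMN2 reporter.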 The following applies: HEK293T SMN2-luciferase reporter, siRNA knockdown, 72 h; actives lie on both sides. The method, boiled down:
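Steps: spot 1 pmol siRNA, add Lipofectamine RNAiMax in serum-free DMEM, seed HEK293T SMN2–luciferase reporter cells; incubate 72 h at 37 °C; add ONE-Glo; normalize luminescence to control siRNA, log10, MAD. Candidates: |MAD| > 1.0.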
(In general: Reporter assays use an easily measured gene product as a stand-in for the process of interest.)
As to GCUAGAGAUUGACCAGAAATT against NUDC, the median seed-adjusted z-score is -0.227. As for GUUUACCUCUGGAUACACUTT against SNRPD1, the figure is -2.97 (active).

For GGAUCUAUCUCAUCAAACATT against NDUFC1, the median seed-adjusted z-score was 0. For CGAUGGUAUUGACUAAGUUTT against HSPA1L the value was -1.27 (active). As for CCUUCACUAUUGCCCGCAATT against ABCD1, the median seed-adjusted z-score is 0. As for CCGUCACCAUCCUCAUCUATT against PORCN, the figure is 0.214. For GCUUCCAACUGCUUAUAUATT against TP53RK the value was 0; for GGAGAAAUCAGCUACAGGATT against SRD5A2, 0.185. Regarding GCAUCCUGUUUGUAAAUGATT against DLG4, the median seed-adjusted z-score was -0.498. For GGUAAAGGGAAGUAACUAUTT against SLC2A13 the value was -0.0451.

As for GAUGAUCAGCUAUGAAAAATT against ZNF780A, the median seed-adjusted z-score was 0.298. As for CAGUGUUAGUCAUAUCGUATT against DHX36, the median seed-adjusted z-score was 0.165. For CGACAUAACUAUGUUCGGATT against ETF1 the value was -1.12 (active).

For GGCUAGUGAUCGACCGUAATT against FADS1, the median seed-adjusted z-score was -0.905.

In the case of CCUUGUCUGUGCUCAAGUATT against USP35, the median seed-adjusted z-score was -0.219. For GCACCAAAGUAUACAACGATT against PRKAR2B the value was -0.777; for GCAACUCCAAUGUCAGUGATT against TAF9B, -0.0247; for GGGAAGGUGUUACAGGCUATT against FAM62A, -0.34.

Take CUCCUACAGUGCUAUCAGATT against ENPP2: the median seed-adjusted z-score was -0.305. As for CAUCGAGGGUCAUACUAUUTT against POLR2A, the figure is -3.81 (active); as for GGACGCAGGUUUCUGUUUATT against CHRFAM7A, 0.115; as for CGUUCCUAAGCUACAAGAATT against TMPRSS9, 0.106. As for GUGGGAGUCGGGACAUAUATT against MAFK, the figure is 1.73 (active); as for CCAUUGAAGAGGCUAUGAATT against SPAG7, 0.263; as for GUUCCUACGUGUACAACGATT against DNASE1L1, 0.542.

ACUCAGUGGAGGUCACCAATT against EIF3F: the median seed-adjusted z-score was -0.0214. For CUGGCUACGUGAAUGUGCATT against ZDHHC12 the value was -0.0312; for CUCAUUGAGUUGGACAAAUTT against RHOU, -1.44 (active); for CGUCCUAAUCUCAAUCUUATT against CD200, -0.0135. For the sequence AGACAAUGAUCAUAGACAATT against IDH3B, the median seed-adjusted z-score is -0.642.
